Hits are enriched below; roughly 2.4% of the tested compounds scored in any of these assays.
A3G deaminase: inhibitors of human APOBEC3G DNA deaminase | Q9HC16 | inhibition, % at 20 µM | recombinant A3G, ssDNA deamination FAM/TAMRA fluorescence | 330,000 tested, 0.28% active;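 active = inhibition of at least 40% at 20 µM, with no more than 30% in the related APOBEC3A deaminase screen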;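 also: plate controls were DMSO wells with A3G for no effect and wells lacking A3G enzyme for full effect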
Target sequence (Q9HC16 whole entry, looked up): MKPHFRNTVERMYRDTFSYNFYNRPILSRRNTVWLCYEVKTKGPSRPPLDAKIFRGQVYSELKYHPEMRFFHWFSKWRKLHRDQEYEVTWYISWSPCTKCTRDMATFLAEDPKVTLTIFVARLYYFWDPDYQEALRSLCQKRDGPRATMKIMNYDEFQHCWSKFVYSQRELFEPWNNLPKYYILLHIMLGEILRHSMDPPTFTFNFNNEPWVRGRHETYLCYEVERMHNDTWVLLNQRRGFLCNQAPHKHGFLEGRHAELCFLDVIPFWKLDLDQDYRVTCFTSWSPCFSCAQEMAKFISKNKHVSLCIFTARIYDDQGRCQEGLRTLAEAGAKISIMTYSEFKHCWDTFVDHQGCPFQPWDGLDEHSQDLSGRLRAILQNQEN
APOBEC3A inh: human APOBEC3A DNA deaminase inhibition. AID 493011. inhibition, % at 20 µM. 330,000 tested, 0.41% active. P31941. recombinant A3A, FAM/TAMRA ssDNA deamination fluorescence;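 active = at least 40% inhibition at 20 µM here, with at most 30% in a related deaminase screen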;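 also: plate controls were A3A with DMSO for no effect and wells lacking A3A enzyme for full effect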
Target sequence (P31941 whole entry, looked up): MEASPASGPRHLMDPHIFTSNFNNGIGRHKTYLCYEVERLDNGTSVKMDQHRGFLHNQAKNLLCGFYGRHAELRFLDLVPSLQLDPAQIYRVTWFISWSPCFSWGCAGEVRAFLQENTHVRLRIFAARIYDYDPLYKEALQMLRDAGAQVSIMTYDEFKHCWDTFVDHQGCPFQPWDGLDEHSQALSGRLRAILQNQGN
PfGluPho inh: PfG6PD (Plasmodium falciparum) enzyme inhibition. PfGluPho enzyme, NADPH resazurin-diaphorase fluorescence. inhibition, % at 20 µM. 350,000 tested, 0.78% active;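 active = inhibition reaching at least a set limit at 20 µM in the primary screen, cut at about 59% in these data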;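 also: 0% = DMSO wells with substrate and 100% = DMSO wells lacking glucose-6-phosphate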
PfM18AAP inh: blocks P. falciparum M18 aspartyl aminopeptidase | AID 1822 | 290,000 tested, 1.2% active | recombinant PfM18AAP, H-Glu-NHMec fluorogenic cleavage | inhibition, % at 7.35 µM;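 active = inhibition above the campaign mean inhibition over all tested compounds plus 3 SD, cut at about 28% in these data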;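 also: 0% = plate median of test compound wells and 100% = 2 mM ZnCl2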
CR mimetic SO: lowers age-related superoxide in aged yeast cells | superoxide response (% of plate mean), % at 10 µM | 330,000 tested, 0.18% active | S. cerevisiae aged cells, superoxide DHE fluorescence; stronger effect = lower value;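 active = superoxide response under a set limit, about three screen SD below normal, cut at about 65% in these data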;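 also: yeast aged for seven days with compound at 30 °C before DHE staining; 100% = average MFI of all compound-treated wells on the plate with controls excluded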
APOBEC3A confirm: confirmation of human APOBEC3A DNA deaminase inhibitors. shares compounds with APOBEC3A inh. AID 493151. recombinant A3A, ssDNA deaminase UDG fluorescence assay. inhibition, % at 20 µM. 1,400 tested, 63% active;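 active = inhibition reaching a set limit, 80% of the first screen's cutoff, at 20 µM in any replicate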;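 also: plate controls were DMSO wells with A3A for no effect and wells lacking A3A enzyme for full effect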
UDG A3A counter: counter-screen for APOBEC3A inhibitors: UDG. UDG counterscreen, FAM/TAMRA uracil oligo fluorescence. 1,000 tested, under 10 active. inhibition, % at 20 µM. AID 504714. shares compounds with APOBEC3A inh; call rule not given here
APOBEC3G confirm: APOBEC3G (human) deaminase inhibition, confirmed; 890 tested, 72% active; AID 493152; shares compounds with A3G deaminase; recombinant A3G ssDNA deaminase, UDG/FAM-TAMRA fluorescence; inhibition, % at 20 µM;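 active = inhibition reaching a set limit in any replicate at 20 µM, the limit being 80% of the first screen's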
PfG6PD confirm: PfG6PD inhibition, single-dose confirmed; shares compounds with PfGluPho inh; inhibition, % at 20 µM; AID 504753; recombinant PfGluPho, NADPH-diaphorase-resazurin fluorescence; 2,400 tested, 34% active;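 active = inhibition of at least 50% at 20 µM in any single replicate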;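 also: 0% = DMSO with substrate and 100% = DMSO lacking glucose-6-phosphate substrate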
Numbers without * were called inactive; / = no result given.

SMILES | A3G deaminase | APOBEC3A inh | PfGluPho inh | PfM18AAP inh | CR mimetic SO | APOBEC3A confirm | UDG A3A counter | others
COCCN=C1N[C@@H](c2cccc(C(F)(F)F)c2)C(C(=O)OC)=C(C)N1Cc1ccccc1 | 10 | 63* | 0 | -4 | 102 | 44* | /
COc1cc2c(c3ccccc13)CCCC2=O | / | / | 10 | / | / | / | /
CCN(CC)S(=O)(=O)c1ccc(OC)c(NC(=O)Cc2cccs2)c1 | 16 | 43* | 9 | -5 | 108 | 25 | /
COc1ccc(S(=O)(=O)N2CCC(C(=O)NCc3cccnc3)CC2)cc1OC | 2 | 4 | -3 | 1 | 84 | / | /
O=C1NC(=O)/C(=C\c2ccc(Br)o2)S1 | 1 | 55* | -5 | 11 | 99 | 22 | /
CCn1c(C)[n+](CC(O)COCC2CC=CCC2)c2ccccc21 (stereo unspecified) | 29 | 66* | -14 | 9 | 92 | 75* | -2
COC(=O)C[C@H]1C[C@H]2c3cc(NC(=O)C4CCOCC4)ccc3O[C@H]2[C@@H](CO)O1 | / | / | -9 | / | / | / | /
CCOC(=O)C(C(=O)Nc1ccccc1)C1CCCCC1 (stereo unspecified) | -9 | -4 | 9 | 3 | 102 | / | /
COc1cccc(OC)c1C(=O)Nc1cccc2c1CCCC2 | -1 | 55* | 12 | -3 | 98 | -3 | 1
C[N+]1(CC(O)COCC2COc3ccccc3O2)CCOCC1 (stereo unspecified) | 12 | 86* | -2 | -3 | 114 | 46* | /
O=C(Cc1c[nH]c2ccccc12)N1CCN(S(=O)(=O)c2ccc(Cl)cc2)CC1 | 0 | 40* | -1 | / | / | 0 | /
Cc1ccc(CNC(=O)CCc2cn(C)c3ccccc23)cc1 | -1 | 1 | 11 | -2 | 92 | / | /
CC(C)C(NC(=O)COc1ccc2ccccc2c1)C(=O)N/N=C/C=C/c1ccccc1 (stereo unspecified) | 16 | 41* | 8 | 20 | 126 | 63* | 3
COC(=O)c1ccc(NC(=S)NC2CC(C)(C)NC(C)(C)C2)cc1 | -8 | -2 | 5 | -1 | 116 | / | /
Cc1cccc(C(=O)NCCC(=O)Nc2ccc(F)c([N+](=O)[O-])c2)c1 | -7 | 1 | -7 | 3 | 96 | / | /
O=C(O)C1(c2ccccc2)CCN(S(=O)(=O)c2cccc(Cl)c2)CC1 | -7 | -2 | -30 | 5 | 100 | / | /
CC(=O)C[C@H](O)CC(=O)[C@H]1OC(=O)CCCCCCc2ccccc21 | -9 | -5 | 4 | / | 109 | / | /
CCC(=O)c1ccc(OCC(=O)NCc2ccccc2CN2CCCC2)cc1 | 1 | 2 | 8 | / | 108 | / | /
COc1ccc(NC(=O)Cc2coc3cc(C)c(C(C)C)cc23)cc1S(=O)(=O)N1CCOCC1 | 11 | 49* | 14 | 1 | 96 | 10 | /
CCCc1n(CC)c2ccccc2[n+]1CC(O)COC1CCCCC1 (stereo unspecified) | 15 | 89* | 10 | -9 | 101 | 75* | 2
O=C(Cn1c(=O)n(Cc2ccco2)c(=O)c2c3c(sc21)CCCCC3)Nc1ccccc1 | 20 | 49* | 23 | -6 | 117 | 55* | /
COc1ccc2[nH]c(O)c(N=O)c2c1 | 26 | 54* | -1 | -3 | 94 | 53* | 2
O=C(/C=C/c1ccco1)Nc1scc(-c2ccccc2)c1C(=O)O | 19 | 59* | 75* | -1 | 114 | 69* | 0 | PfG6PD confirm=22
CC(C)NC(=O)C(C)N1CCN(S(=O)(=O)c2ccc3ccccc3c2)CC1 (stereo unspecified) | 15 | 57* | -2 | -7 | 114 | 59* | -1
COc1ccc(C(=O)NC(=S)Nc2ccc(N3CCCC3)cc2)cc1 | -7 | -5 | 2 | 6 | 98 | / | /
SMILES | A3G deaminase | APOBEC3A inh | PfGluPho inh | PfM18AAP inh | CR mimetic SO | APOBEC3A confirm | UDG A3A counter | others
C[C@]12c3[nH]c4cc(-c5ccco5)ccc4c3CCN1C(=O)[C@@H](CC(=O)NCc1ccco1)C[C@@H]2C(=O)N1CCOCC1 | 1 | 2 | 18 | / | 96 | / | /
CC1=CC(C)(C)[N+](C)(C)c2ccccc21 | 14 | 77* | -1 | -5 | 101 | 72* | -35
C[C@H]1NS(=O)(=O)c2ccc(Br)cc2O[C@H]1c1ccccc1 | 2 | 4 | -2 | / | 107 | / | /
CC(=O)NC(CC(=O)Nc1ccc(S(=O)(=O)N2CCCC2)cc1)c1ccccc1 (stereo unspecified) | 3 | 3 | -6 | 8 | 102 | / | /
Cc1nc2cc(NC(=O)c3ccc(Br)s3)ccc2s1 | -4 | 3 | 67* | -15 | 90 | / | / | PfG6PD confirm=30
O=C(O)C(c1ccccc1)C1(O)CC2CCC1C2 (stereo unspecified) | / | / | -18 | / | / | / | /
COCCCN1C(=O)C(CC(=O)NCC2CCCCC2)CC(C(=O)N2CCOCC2)=C1C (stereo unspecified) | / | / | 2 | / | / | / | /
COc1ccc(C(=O)Nc2ccc(Cl)c(S(=O)(=O)Nc3ccccc3OC)c2)cc1 | -5 | 0 | 11 | 4 | 98 | / | /
CC(=O)c1cccc(NC(=O)C(C)OC(=O)Cc2c[nH]c3ccccc23)c1 (stereo unspecified) | -4 | -3 | 9 | / | 95 | / | /
O=C(CNC(=O)c1ccc(Br)cc1)NCC(=O)OCC(=O)c1ccc(F)cc1 | 4 | 3 | 14 | 0 | 114 | / | /
CCN1CCN(c2ccc(S(=O)(=O)N3CCCCC3)cc2NC(=O)CC(NC(C)=O)c2ccccc2)CC1 (stereo unspecified) | 13 | 88* | 0 | / | 114 | 65* | 3
CCC1(c2ccccc2)NC(=O)N(CC(=O)Nc2cc(Cl)ccc2N2CCOCC2)C1=O (stereo unspecified) | 5 | 47* | -14 | / | 96 | 8 | /
CS(=O)(=O)N1CCCC(C(=O)Nc2ccccc2)C1 (stereo unspecified) | 1 | 0 | -6 | 0 | 106 | / | /
O=C(O)c1nsc(Cl)c1Cl | -4 | 99* | -6 | 6 | 104 | -1 | -3
CC1(CC(=O)N/N=C/c2cc([N+](=O)[O-])c(O)cc2O)OCCO1 | 21 | 48* | -23 | 11 | 110 | 49* | 5
C[n+]1ccccc1/C=C/c1ccc(F)c(F)c1 | 17 | 53* | -6 | 5 | 98 | 55* | /
